From PubChem BioAssay (NCI) come the findings set out here.

Molecules are shown by their SMILES. Several values for one entry are separate records, joined by “and”; a condition that tells them apart may be missing. Equal values may be shown once. Compounds without any hit were thinned out: in the full panel of roughly 79,000, 15% have a hit. Some structures have more than one record in an assay (separate samples or runs), and their calls can disagree. Activity calls are given as the source filed them. Cut-off read from the data, not from the text of the source: active = growth inhibition above about 70%; inactive = the rest.

A short description of assay [1]: NCI Yeast Anticancer Drug Screen. Data for the rad50 strain (AID 155).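 Note: 0% = growth of vehicle-only cultures of the same strain.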 Conditions: S. cerevisiae rad50 strain growth inhibition, stronger effect = higher value. A digest of the protocol:
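Vehicle-treated cultures provide the reference for the growth inhibition reported for compound-exposed, repair-deficient yeast.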

The nature of assay [2]: NCI Yeast Anticancer Drug Screen. Data for the mec2-1 strain (AID 157). Conditions: S. cerevisiae mec2-1 strain, stronger effect = higher value. A digest of the protocol: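 Test agents were screened against the mec2-1 yeast strain, with defined DNA repair or cell cycle alteration. Growth was scored as inhibition against vehicle-only controls.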
Assay [3] in a line: NCI Yeast Anticancer Drug Screen. Data for the sgs1 mgt1 strain (AID 161).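 Note: 0% = growth of cultures given vehicle only.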 The settings on record: S. cerevisiae sgs1 mgt1 strain, stronger effect = higher value. A digest of the protocol:
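Inhibition of yeast growth, normalised to vehicle-treated controls, is reported for a strain bearing genetic alterations in DNA damage repair.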

A short description of assay [4]: NCI Yeast Anticancer Drug Screen. Data for the cln2 rad14 strain (AID 165).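 Note: 0% = growth equal to vehicle treated cultures.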 Conditions: S. cerevisiae cln2 rad14 strain, stronger effect = higher value. A digest of the protocol:
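Growth of compound-exposed yeast (cln2 rad14 genotype) measured and expressed as inhibition relative to vehicle.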

The nature of assay [5]: NCI Yeast Anticancer Drug Screen. Data for the bub3 strain (AID 167). The settings on record: S. cerevisiae bub3 mutant strain, stronger effect = higher value. A digest of the protocol:
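Mutant yeast screening strain plus compound; vehicle-treated cultures serve as the 0% inhibition reference.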

The nature of assay [6]: NCI Yeast Anticancer Drug Screen. Data for the mlh1 rad18 strain (AID 175). The settings on record: S. cerevisiae mlh1 rad18 strain growth inhibition, stronger effect = higher value. The gist of the method: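 In this whole-cell yeast screen, a strain with altered DNA damage repair is challenged with compound, and its growth is measured against matched vehicle-treated controls.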
[7] abbreviates: at 5.0 µM (retest, dose inferred, filed as 0.5).
The mark [8] stands for this setting: at 50.0 µM (retest, dose inferred, filed as 5.0).

Turning to `CCc1nc(N)nc(N)c1-c1ccc(Cl)c(N=[N+]=[N-])c1`, the growth inhibition was 41% (inactive) in assay [1] (setting [7]); 40% (inactive) in assay [1] (setting [8]); 6.65% (inactive) and 71.2% (active) in assay [1] (at 50.0 µM); 18% (inactive) in assay [2] (setting [7]); 21% (inactive) in assay [2] (setting [8]); -15.3% (inactive) and 65.5% (inactive) in assay [2] (at 50.0 µM). Further, the growth inhibition in assay [3] (setting [7]) was 56% (inactive); in assay [3] (setting [8]), 54% (inactive); in assay [3] (at 50.0 µM), -0.8% (inactive) and 61.6% (inactive); in assay [4] (setting [7]), 18% (inactive); in assay [4] (setting [8]) it was 28% (inactive); in assay [4] (at 50.0 µM), -6.55% (inactive) and 62.5% (inactive). The growth inhibition is 30% (inactive) in assay [5] (setting [7]); 26% (inactive) in assay [5] (setting [8]); 6.35% (inactive) and 54.5% (inactive) in assay [5] (at 50.0 µM); 65% (inactive) in assay [6] (setting [7]); 62% (inactive) in assay [6] (setting [8]); -1.7% (inactive) and 27.7% (inactive) in assay [6] (at 50.0 µM).

With `CCOC(=O)[C@H]1Nc2ccc([N+](=O)[O-])cc2C2c3ccccc3CC21` (some centres undefined), the growth inhibition was 32% (inactive) in assay [1] (setting [7]); 91% (active) in assay [1] (setting [8]); 80.3% (active) in assay [1] (at 50.0 µM); -11% (inactive) in assay [2] (setting [7]); 48% (inactive) in assay [2] (setting [8]); 87.8% (active) in assay [2] (at 50.0 µM). In addition, the growth inhibition in assay [3] (setting [7]) is 24% (inactive); in assay [3] (setting [8]), 93% (active); in assay [3] (at 50.0 µM), 91.2% (active); in assay [4] (setting [7]), 8% (inactive); in assay [4] (setting [8]), 91% (active); in assay [4] (at 50.0 µM), 86.3% (active). Further, the growth inhibition is 6% (inactive) in assay [5] (setting [7]); 89% (active) in assay [5] (setting [8]); 88.2% (active) in assay [5] (at 50.0 µM); 17% (inactive) in assay [6] (setting [7]); 90% (active) in assay [6] (setting [8]); 84% (active) in assay [6] (at 50.0 µM).

In the case of `c1ccc(C2=NC(c3ccccc3)=NS(S3=NC(c4ccccc4)=NC(c4ccccc4)=N3)=N2)cc1` (centres undefined), the growth inhibition in assay [1] (setting [7]) is 27% (inactive); in assay [1] (setting [8]) it was 94% (active); in assay [1] (at 50.0 µM), 74.7% (active); in assay [2] (setting [7]), 5% (inactive); in assay [2] (setting [8]) it was 98% (active); in assay [2] (at 50.0 µM), 75.2% (active). In addition, the growth inhibition is 20% (inactive) in assay [3] (setting [7]); 98% (active) in assay [3] (setting [8]); 82.7% (active) in assay [3] (at 50.0 µM); 20% (inactive) in assay [4] (setting [7]); 94% (active) in assay [4] (setting [8]); 43% (inactive) in assay [4] (at 50.0 µM). The growth inhibition was 30% (inactive) in assay [5] (setting [7]); 97% (active) in assay [5] (setting [8]); 38% (inactive) in assay [5] (at 50.0 µM); 18% (inactive) in assay [6] (setting [7]); 97% (active) in assay [6] (setting [8]); 92.3% (active) in assay [6] (at 50.0 µM).

`CCOC(=O)/C(C#N)=C\c1ccc([N+](=O)[O-])o1`: the growth inhibition is 15% (inactive) in assay [1] (setting [7]); 98% (active) in assay [1] (setting [8]); -8.25% (inactive) and 99% (active) in assay [1] (at 50.0 µM); 12% (inactive) in assay [2] (setting [7]); 99% (active) in assay [2] (setting [8]); -12.1% (inactive) and 99.3% (active) in assay [2] (at 50.0 µM). For the same compound, the growth inhibition in assay [3] (setting [7]) was 8% (inactive); in assay [3] (setting [8]), 99% (active); in assay [3] (at 50.0 µM), -20.9% (inactive) and 99.3% (active); in assay [4] (setting [7]) it was 4% (inactive); in assay [4] (setting [8]) it was 98% (active); in assay [4] (at 50.0 µM), 19.1% (inactive) and 99% (active). Moreover, the growth inhibition was 12% (inactive) in assay [5] (setting [7]); 99% (active) in assay [5] (setting [8]); -13.4% (inactive) and 99.2% (active) in assay [5] (at 50.0 µM); 16% (inactive) in assay [6] (setting [7]); 99% (active) in assay [6] (setting [8]); -16.9% (inactive) and 99% (active) in assay [6] (at 50.0 µM).

Take `CC(CCc1nc2ccccc2s1)(c1ccc(O)cc1)c1ccc(O)cc1`: the growth inhibition is 27% (inactive) in assay [1] (setting [7]); 99% (active) in assay [1] (setting [8]); 99.5% (active) in assay [1] (at 50.0 µM); -5% (inactive) in assay [2] (setting [7]); 100% (active) in assay [2] (setting [8]); 99.7% (active) in assay [2] (at 50.0 µM). The growth inhibition in assay [3] (setting [7]) is 15% (inactive); in assay [3] (setting [8]), 100% (active); in assay [3] (at 50.0 µM), 99.3% (active); in assay [4] (setting [7]), 6% (inactive); in assay [4] (setting [8]), 99% (active); in assay [4] (at 50.0 µM), 98.3% (active). For the same compound, the growth inhibition in assay [5] (setting [7]) was -12% (inactive); in assay [5] (setting [8]) it was 99% (active); in assay [5] (at 50.0 µM), 99.2% (active); in assay [6] (setting [7]) it was 11% (inactive); in assay [6] (setting [8]), 100% (active); in assay [6] (at 50.0 µM), 99.2% (active).

With `N#CC(=C1C=CC(=NOC(=O)Nc2cccc3ccccc23)C=C1)c1ccccc1`, the growth inhibition in assay [1] (setting [7]) was 44% (inactive); in assay [1] (setting [8]) it was 99% (active); in assay [1] (at 50.0 µM), 97.8% (active); in assay [2] (setting [7]), 35% (inactive); in assay [2] (setting [8]) it was 99% (active); in assay [2] (at 50.0 µM), 97.7% (active). For the same compound, the growth inhibition in assay [3] (setting [7]) was 51% (inactive); in assay [3] (setting [8]), 100% (active); in assay [3] (at 50.0 µM), 98.5% (active); in assay [4] (setting [7]), 10% (inactive); in assay [4] (setting [8]), 99% (active); in assay [4] (at 50.0 µM), 97.7% (active). Also, the growth inhibition in assay [5] (setting [7]) was 62% (inactive); in assay [5] (setting [8]), 99% (active); in assay [5] (at 50.0 µM), 98.3% (active); in assay [6] (setting [7]), 30% (inactive); in assay [6] (setting [8]) it was 99% (active); in assay [6] (at 50.0 µM) it was 97.5% (active).

For the compound `CCCCCCCCCCCCCCCCCC(=O)OC(Cc1ccccc1)C(=O)O` (centres undefined), the growth inhibition in assay [1] (setting [7]) is 1% (inactive); in assay [1] (setting [8]), -2% (inactive); in assay [1] (at 50.0 µM), 33.9% (inactive); in assay [2] (setting [7]), 1% (inactive); in assay [2] (setting [8]) it was 2% (inactive); in assay [2] (at 50.0 µM), 18% (inactive). Moreover, the growth inhibition is 1% (inactive) in assay [3] (setting [7]); -15% (inactive) in assay [3] (setting [8]); 15.7% (inactive) in assay [3] (at 50.0 µM); 2% (inactive) in assay [4] (setting [7]); -9% (inactive) in assay [4] (setting [8]); 26.2% (inactive) in assay [4] (at 50.0 µM). Moreover, the growth inhibition was 1% (inactive) in assay [5] (setting [7]); 2% (inactive) in assay [5] (setting [8]); 35.7% (inactive) in assay [5] (at 50.0 µM); 0% (inactive) in assay [6] (setting [7]); -1% (inactive) in assay [6] (setting [8]); 32.9% (inactive) in assay [6] (at 50.0 µM).

In the case of `COc1cc(O)ccc1C(=S)SC`, the growth inhibition in assay [1] (setting [7]) is 6% (inactive); in assay [1] (setting [8]), 78% (active); in assay [1] (at 50.0 µM), 85% (active); in assay [2] (setting [7]) it was 1% (inactive); in assay [2] (setting [8]), 18% (inactive); in assay [2] (at 50.0 µM) it was 29.6% (inactive). For the same compound, the growth inhibition was 5% (inactive) in assay [3] (setting [7]); 66% (inactive) in assay [3] (setting [8]); 42.5% (inactive) in assay [3] (at 50.0 µM); 0% (inactive) in assay [4] (setting [7]); 29% (inactive) in assay [4] (setting [8]); 9% (inactive) in assay [4] (at 50.0 µM). For the same compound, the growth inhibition in assay [5] (setting [7]) was -5% (inactive); in assay [5] (setting [8]), 33% (inactive); in assay [5] (at 50.0 µM), -6.9% (inactive); in assay [6] (setting [7]), 12% (inactive); in assay [6] (setting [8]), 87% (active); in assay [6] (at 50.0 µM), 30.9% (inactive).
